The panel holds about 79,000 compounds, 15% with a hit somewhere; the sample as a whole holds those more often. Cut-off read from the data, not from the text of the source: active = growth inhibition above about 70%; inactive = the rest.
Key:
[1] = NCI Yeast Anticancer Drug Screen. Data for the rad50 strain (AID 155);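 note: 0% = growth of vehicle-only cultures of the same strain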; conditions: S. cerevisiae rad50 strain growth inhibition; at 50.0 µM; stronger effect = higher value
In short: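 Readout: growth inhibition relative to vehicle-treated cultures. Compound exposure was carried out in a genetically defined yeast strain deficient in DNA damage repair.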

[2] = NCI Yeast Anticancer Drug Screen. Data for the mec2-1 strain (AID 157); conditions: S. cerevisiae mec2-1 strain, at 50.0 µM, stronger effect = higher value
In short: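 Yeast mec2-1 mutant treated with compound. Readout: growth inhibition vs vehicle controls.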

[3] = NCI Yeast Anticancer Drug Screen. Data for the sgs1 mgt1 strain (AID 161);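 note: 0% = growth of cultures given vehicle only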; conditions: S. cerevisiae sgs1 mgt1 strain, at 50.0 µM, stronger effect = higher value
In short: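 Genetically altered yeast, compound exposure, growth inhibition relative to vehicle.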

[4] = NCI Yeast Anticancer Drug Screen. Data for the cln2 rad14 strain (AID 165);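 note: 0% = growth equal to vehicle treated cultures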; conditions: S. cerevisiae cln2 rad14 strain, at 50.0 µM, stronger effect = higher value
In short: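 cln2 rad14 yeast strain; compound exposure; growth inhibition read vs vehicle controls.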

[5] = NCI Yeast Anticancer Drug Screen. Data for the bub3 strain (AID 167); conditions: S. cerevisiae bub3 mutant strain, at 50.0 µM, stronger effect = higher value
In short: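 Readout: yeast growth inhibition, expressed relative to vehicle-only wells. The test organism is a mutant strain from a panel with lesions in DNA repair or checkpoint genes.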

[6] = NCI Yeast Anticancer Drug Screen. Data for the mlh1 rad18 strain (AID 175); conditions: S. cerevisiae mlh1 rad18 strain growth inhibition; at 50.0 µM; stronger effect = higher value
In short: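 Yeast w/ defined DNA-repair lesions; compound exposure; growth vs vehicle controls → % inhibition.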

Measured: growth inhibition

N#CC(=C1C=CC(=NO)C=C1)c1ccc(Cl)cc1
inactive: [1] -0.05% | [2] 2.5% | [3] 8.3% | [4] -124% | [5] 20.9% | [6] 1.9%

CC(O)c1ccc(N=NN(C)C)cc1 (stereo unspecified)
inactive: [1] -2.5% | [2] 2.75% | [3] -3.15% | [4] -1.55% | [5] 0% | [6] 21.2%

CCCCOC(=O)NC(=O)c1cn(CCSCCOC(=O)NCCCCCCNC(=O)OCCSCCn2cc(C(=O)NC(=O)OCCCC)c(=O)[nH]c2=O)c(=O)[nH]c1=O
inactive: [1] -15.2% | [2] -12.5% | [3] -9.55% | [4] 2.15% | [5] -15.9% | [6] -15.4%

COc1ccc(CCN2C(=O)C(=O)N(C(C)C)C2=O)cc1OC
inactive: [1] 7.9% | [2] 1.6% | [3] 13% | [4] 16.4% | [5] 4.85% | [6] 14.7%

COc1ccc2c(c1)-c1cc(OC)ccc1C2c1ccccc1
inactive: [1] -1.1% | [2] -9.15% | [3] -7.6% | [4] -57.5% | [5] 5.15% | [6] -7.25%

Cc1cccc(Nc2nc(NNC(=O)Cc3ccccc3)nc(NNC(=O)c3ccncc3)n2)c1
inactive: [1] 17.4% | [2] -12.9% | [3] 42.2% | [4] 33.4% | [5] 22.6% | [6] 18.8%

c1ccc2cc(CCc3cc4ccccc4cn3)ncc2c1
inactive: [1] 10.2% | [2] 11.4% | [3] 7% | [4] -16.1% | [5] 24.4% | [6] 25.6%

CCOC(=O)/C=C/CC1CCNC1 (stereo unspecified)
inactive: [1] -22.8% | [2] -2.6% | [3] -13.4% | [4] -52% | [5] -1.5% | [6] -6%

CCC(C)NC(=O)/C=C/c1ccccc1 (stereo unspecified)
inactive: [1] 31.9% | [2] 17.1% | [3] 14.4% | [4] 12.4% | [5] -1.1% | [6] 6.65%

CCC1C(C)C=CN1c1nc(N)nc(NS(=O)(=O)c2cc(C)c(Cl)cc2S)n1 (stereo unspecified)
inactive: [1] -18.2% | [2] 2.5% | [3] 17.7% | [4] -1.9% | [5] 4.3% | [6] 12.2%

c1cnc2c(c1)-n1cccc1C1(CCOCC1)NN2
inactive: [1] -73.5% | [2] -30.2% | [3] -54.5% | [4] -11.3% | [5] -13.3% | [6] -40.9%

CC(C)CC(N)C(=O)NC(Cc1c[nH]c2ccccc12)C(N)=O (stereo unspecified)
inactive: [1] -8.85% | [2] 3.35% | [3] 18.1% | [4] -2.4% | [5] 22.4% | [6] 10.5%

CC(c1ccc(N)cc1)n1cnc2c(Cl)ncnc21 (stereo unspecified)
inactive: [1] -3.75% | [2] 18.2% | [3] 4.1% | [4] -5.5% | [5] 8.85% | [6] 7.85%

Cc1c(C(=N)N)oc2ccccc12
inactive: [1] 6.3% | [2] 0.05% | [3] 0.4% | [4] -31.5% | [5] -4.15% | [6] 3.95%

COc1ccc(CCN(C)C2c3ccccc3C=Cc3ccccc32)cc1OC
inactive: [1] 30.5% | [2] 2.4% | [3] 3.35% | [4] -16.2% | [5] -1.85% | [6] 8.65%

C#CCN
inactive: [1] 9.25% | [2] 2% | [3] 2.8% | [4] 3.75% | [5] 8.05% | [6] -12.7%

C=C(COC(=O)C(C)C)[C@H]1Oc2ccc(C(C)=O)cc2[C@@H]1OC(=O)C(C)C
inactive: [1] -11.5% | [2] -3.9% | [3] -15.9% | [4] -9.55% | [5] 0.45% | [6] -23.1%

CCNC(=S)N/N=C/c1cc(OC)ccc1O
inactive: [1] -11.7% | [2] 23.4% | [3] 0.2% | [4] 11% | [5] 23.1% | [6] -13.9%

CCc1c(O)cc(=O)oc1-c1ccc(OC)c(OC)c1
inactive: [1] 21% | [2] -16.2% | [3] 2.15% | [4] 6.05% | [5] -6.9% | [6] -26.6%

CCN(CC)Cc1cc(C)c(O)c(N=Nc2cc(OC)c(N=Nc3ccc([N+](=O)[O-])cc3)cc2OC)c1C
inactive: [1] 16% | [2] 12.4% | [3] 34.1% | [4] 34.1% | [5] 4.7% | [6] 50.1%

O=[N+]([O-])c1ccc(S(=O)(=O)N/N=C/c2cccc3ccccc23)cc1
inactive: [1] 6.6% | [2] -1.25% | [3] 17.1% | [4] -15.8% | [5] -0.3% | [6] 19.8%

Reference: PubChem BioAssay (NCI)
